Laboratory results from PubChem BioAssay AID588683 (Broad Institute, 2011).
Results with a measured potency or affinity are listed apart. Active and inactive are the calls of the source. How the calls were made is not given here.

What follows are compounds tested against Kelch-like ECH-associated protein 1 (Homo sapiens) + Nuclear factor erythroid 2-related factor 2 (Homo sapiens) (UniProt Q14145+Q16236) (assay: disruptors of Keap1 binding to Nrf2 peptide – biochemical, fluorescence polarization, cherry-picked samples, dose response (AID 588683;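 further: Kelch domain of Keap1 binding a fluorescein-labelled 9mer Nrf2 peptide; more negative means stronger inhibition of peptide binding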)). Conditions: plate reader; series mostly up to 26 µM.
Chain of Kelch-like ECH-associated protein 1 (Homo sapiens) + Nuclear factor erythroid 2-related factor 2 (Homo sapiens) (Q14145 whole entry, looked up, the tested form may be a part): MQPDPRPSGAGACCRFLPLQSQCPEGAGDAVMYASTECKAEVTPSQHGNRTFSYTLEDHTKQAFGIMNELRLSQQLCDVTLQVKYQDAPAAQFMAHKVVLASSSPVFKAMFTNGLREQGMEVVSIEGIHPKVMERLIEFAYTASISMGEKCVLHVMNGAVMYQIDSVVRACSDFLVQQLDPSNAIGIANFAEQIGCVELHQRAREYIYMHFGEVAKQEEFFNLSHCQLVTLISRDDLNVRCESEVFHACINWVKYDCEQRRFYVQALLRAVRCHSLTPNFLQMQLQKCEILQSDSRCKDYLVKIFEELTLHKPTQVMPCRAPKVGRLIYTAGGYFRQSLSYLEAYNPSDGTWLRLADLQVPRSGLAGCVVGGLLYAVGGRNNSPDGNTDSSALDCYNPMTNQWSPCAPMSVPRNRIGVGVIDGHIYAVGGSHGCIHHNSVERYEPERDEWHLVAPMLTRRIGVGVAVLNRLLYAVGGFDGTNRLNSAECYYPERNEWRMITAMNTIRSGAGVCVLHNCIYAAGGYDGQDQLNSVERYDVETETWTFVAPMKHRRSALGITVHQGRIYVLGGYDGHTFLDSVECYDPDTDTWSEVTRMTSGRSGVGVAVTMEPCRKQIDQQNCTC
Chain of Kelch-like ECH-associated protein 1 (Homo sapiens) + Nuclear factor erythroid 2-related factor 2 (Homo sapiens) (Q16236 whole entry, looked up, the tested form may be a part): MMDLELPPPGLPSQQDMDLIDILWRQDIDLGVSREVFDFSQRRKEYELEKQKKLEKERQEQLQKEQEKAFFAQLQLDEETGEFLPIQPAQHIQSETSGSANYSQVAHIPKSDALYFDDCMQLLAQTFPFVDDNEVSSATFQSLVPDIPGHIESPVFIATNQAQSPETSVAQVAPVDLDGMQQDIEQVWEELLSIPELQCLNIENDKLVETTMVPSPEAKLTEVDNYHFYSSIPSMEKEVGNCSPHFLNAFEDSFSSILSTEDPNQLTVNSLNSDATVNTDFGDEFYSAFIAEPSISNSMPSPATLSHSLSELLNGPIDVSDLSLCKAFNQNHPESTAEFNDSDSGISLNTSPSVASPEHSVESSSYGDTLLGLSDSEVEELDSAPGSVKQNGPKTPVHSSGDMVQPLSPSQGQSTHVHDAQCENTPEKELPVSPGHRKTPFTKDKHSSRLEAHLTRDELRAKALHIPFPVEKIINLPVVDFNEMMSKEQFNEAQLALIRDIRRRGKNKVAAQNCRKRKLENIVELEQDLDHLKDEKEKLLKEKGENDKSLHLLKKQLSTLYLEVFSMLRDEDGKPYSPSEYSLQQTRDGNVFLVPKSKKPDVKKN

outcome, inactive:
COc1[nH]c(/N=C/c2ccccc2)c(C#N)c1C#N
O=C(CSC1=NNC(c2ccccn2)S1)Nc1cccc(Cl)c1 (configuration not stated)
COc1ccccc1NC(=O)C(C)OC(=O)C1COc2ccccc2O1 (configuration not stated)
CCOC(=O)C1=C(CSc2nc3c(cc2C#N)CN(C)CC3)OC(N)=C(C#N)C1c1ccncc1 (configuration not stated)
CNC(=S)Nc1cccc(C(=O)OC)c1
COc1cc(Cl)c(C)cc1NCC(=O)Nc1cccc(S(=O)(=O)N2CCCC2)c1
O=C(NCCOCc1ccc(Cl)cc1)c1ncn[nH]1
CCOc1ccc(NC(=O)COC(=O)CCN2C(=O)C3CC=CCC3C2=O)cc1OCC (configuration not stated)
Cc1ccccc1OCCC(=O)Nc1cc(S(=O)(=O)N2CCCCC2)ccc1N1CCN(C)CC1
N/C(Cc1cccc2ccccc12)=N\O
CCC(CNc1cc(OC)cc2cccnc12)NC1CCCCC1 (configuration not stated)
O=C1c2cccc3c(N4CCCCC4)ccc(c23)C(=O)N1c1cccc(O)c1
CCC(C(=O)NC1C(=O)N2C(C(=O)O)=C(CSc3nnc(C)s3)CSC12)c1ccccc1 (configuration not stated)
CNS(=O)(=O)c1ccc2c3c(cccc13)C(=O)N2C
O=C1C=CC(=O)c2c(O)c(N3CCN(CCOCCO)CC3)c(Br)c(O)c21
O=C(CCCCl)NC(=S)Nc1ccc(N2CCOCC2)cc1
O=C1c2ccccc2-c2onc3ccc(Oc4ccccc4)c1c23
Nc1c(C(=O)Nc2ccccc2F)sc2nc(Cc3ccccc3)cc(C(F)(F)F)c12
COc1ccc(NS(=O)(=O)c2ccc(F)c(Cl)c2)cn1
CNc1nnc(SCC(=O)c2cc(C)n(C3CC3)c2C)s1
CC(=O)Nc1c(N)c2ccccc2oc1=O
O=C(CCCN1C(=O)/C(=C\c2ccco2)SC1=S)Nc1ccc(O)cc1C(=O)O
CCOCCCn1c(=NC(=O)c2cccs2)c(C#N)cc2c(=O)n3cccc(C)c3nc21
CCCCNC(=S)Nc1ccc(OC)nc1
COc1ccc(NC(=S)N2CCN(Cc3ccc(C)cc3)CC2)cc1
CCCCN(C(=O)CC1CCCCC1)c1c(N)n(CC(C)C)c(=O)[nH]c1=O
Cc1ccc(OC(C)C(=O)N2CCN(c3ccccn3)CC2)cc1 (configuration not stated)
S=C1SCN(CC2CC2)CN1CC1CC1
C=CCOC(=O)C1=C[C@H](c2csc3ccccc23)C[C@H](OCc2ccc(CO)cc2)O1
CCOC(=O)c1c(C)[nH]c(C(=O)COC(=O)c2cccnc2Cl)c1C
O=C(NNc1ncnc2sccc12)c1ccc(Cl)cc1
CCCC(=O)Nc1ccc(C(=O)NCCCn2ccnc2)cc1
COc1ccccc1Cn1c(=S)[nH]c2ccccc2c1=O
O=C(Cc1ccc(S(=O)(=O)N2CCCC2)s1)Nc1nc2c(s1)CCCC2
CC(C)C1OC2(C)OC(=N)C1(C#N)C(C#N)(C#N)C2c1ccccc1 (configuration not stated)
CN1C(=O)c2cccc3c(S(N)(=O)=O)ccc1c23
Clc1ccc(-c2noc(CN3CCOCC3)n2)cc1
